# FMDV antiviral: foot and mouth disease virus antiviral activity; FMDV antiviral cell-based qHTS; Potency, µM (top dose mostly 57.9 µM), inactives show at the highest dose activity change, negative = inhibition, hits mostly inhibitors; AID 1159524; 1.2% of 410,000 active; calls by dose curve; tested in HEK293T cells; also: read-out not given here; potency is read from the fitted curve at half-maximal effect; nearly all actives have a fitted effect of over 45% in size
# LASV entry inh: blocks Lassa virus binding to or entry into cells. Lassa virus pseudotype entry inhibition, cell reporter. 1.2% of 300,000 active. Potency, µM (top dose mostly 37.9 µM), for the others: at the highest dose activity change, negative = inhibition, hits mostly inhibitors; calls by dose curve; tested in HEK293 cells; also: potency is read from the fitted curve at half-maximal effect; nearly all actives have a fitted effect of over 50% in size
# HCMV inh: inhibitors of human cytomegalovirus | HFF cells, HCMV-luciferase reporter, 72 h; hits give low values | activity change, negative = inhibition, % at 57.5 µM | 4.5% of 410,000 active | AID 1259415; in the data active = activity change below about -60%; inconclusive = no clear call, values can overlap the other calls; inactive = above about -39%
#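 Cell-based, HFFs, 1000 cells/well, 16 h 37C; cpds in DMSO + HCMV-luc, MOI 1 PFU/cell; 72 h 37C; OneGlo luminescence after 5 min RT; norm. to buffer vs Salinomycin 10uM.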
# MARV entry inh: Marburg virus entry inhibition | AID 540276 | 1.8% of 300,000 active | Potency, µM (highest dose often 37.8 µM), for inactives: at the top dose activity change, negative = inhibition, actives largely listed as inhibitors | Marburg virus pseudotyped entry inhibition, cell reporter; calls by dose curve; tested in HEK293 cells; also: potency is read from the fitted curve at half-maximal effect
# * marks the source's active call; other numbers are inactive results; ? = inconclusive; . = no result given; [ ] = dose if it differs, or a comment. This is a sample that favours compounds with a hit; in the whole collection about 6.2% have one here. % is scaled to controls: 0 for no effect and ±100 for the full control effect.
SMILES,FMDV antiviral,LASV entry inh,HCMV inh,MARV entry inh
O=C1C=C(N2CCOCC2)c2cccc3cccc1c23,-14%,.,13,.
CCN(CC)c1ccc(/C=C/c2ccc3ccc(OC)cc3[n+]2CC)cc1,7.9µM*,.,-97*,.
CCOC(=O)c1cc(-c2ccc(OC)c(S(=O)(=O)NC3CCCCC3)c2)on1,69%,29%[46.1 µM],-69*,.
Cc1nn(S(=O)(=O)c2cccs2)c(C)c1Sc1ccc([N+](=O)[O-])cc1,14µM*,?,-84*,-13%[46.1 µM]
COc1ccc(C(=O)NNC(=S)NC(=O)c2cccnc2)cc1,8%,-25%,-89*,?
COc1ccc(S(=O)(=O)Nc2ccc3cn[nH]c3c2)cc1C,0%,2%,15,?
COc1ccc(NC(=O)COCC(=O)Nc2ccc(C)cc2)cc1,4%,.,-19,.
CN(CC1CCCO1)S(=O)(=O)c1ccc(C(=O)Nc2nc(-c3ccccn3)cs2)cc1 (configuration not stated),28µM*,?,.,?
Oc1cccc(Nc2cc3[nH]c(-c4ccccc4)cc3cn2)c1,.,.,-87*,.
CN(C(=O)COC(=O)c1ccc2c(c1)OCCO2)c1ccccc1,47%,21%,-69*,?
Cc1cc(C)c2c(=O)n3c(nc2c1)C(Cc1ccccc1)NC(=O)c1cc2ccccc2cc1-3 (configuration not stated),?,.,-72*,.
Cn1c(NCC(O)c2ccccc2)nc2c1c(=O)n(Cc1ccc(Cl)c(Cl)c1)c(=O)n2C (configuration not stated),14µM*,?,?,?
CCN(CC(=O)Nc1ccc(OC)cc1)CC(=O)Nc1ccc(Cl)cc1F,-6%,-21%,55,-1%
Cc1oc(-c2ccc(Cl)cc2)nc1CS(=O)CC(=O)N1CCN(c2cccc(C(F)(F)F)c2)CC1 (configuration not stated),32µM*,0%[46.1 µM],?,.
CC(=O)c1c(C)oc2ccc(N(C(C)=O)S(=O)(=O)c3ccc(Cl)c([N+](=O)[O-])c3)cc12,35µM*,-29%,10,-24%[46.1 µM]
COc1ccc(N=CC2=C(O)c3ccccc3C2=O)c(OC)c1,?,2.5µM*,-31,?
COc1cc(/C=C/C(=O)O)cc(OC)c1OC,-15%,.,-21,4%
CCN(CC)CC(C)(C)NS(=O)(=O)c1ccc(Cl)cc1,.,0%,39,-4%
Cc1cc(/C=C2\Sc3ccccc3N2C)cc(C)[n+]1CC1CCCO1 (configuration not stated),?,?,-100*,?
O=C(CCc1nc(-c2ccccc2)no1)NCc1ccco1,2%,2%,27,6%
CCCCc1nnc(SCc2ccc(OCC)cc2)n1N,9%,-1%,-11,?
O=C(O)c1cccc2c1C(=O)c1ccc(-c3ccc(F)cc3OCc3ccccc3)cc1S2(=O)=O,39%,.,.,.
COc1ccc(NC(=O)N(C)C[C@H]2Oc3ccc(NC(=O)CCN4CCOCC4)cc3C(=O)N([C@@H](C)CO)C[C@H]2C)cc1,-9%,.,-26,.
Cc1csc(SCC(=O)c2cc(C)n(Cc3cccs3)c2C)n1,11µM*,0.79µM*,-94*,0.5µM*
Nc1ccc(Cn2ccc3c4c(N)nc(N)nc4ccc32)cc1,?,?,-99*,?
SMILES,FMDV antiviral,LASV entry inh,HCMV inh,MARV entry inh
N=c1n(CCO)c2ccccc2n1CCOc1ccc(Cl)cc1Cl,28µM*,.,-2,1%
O=C(Nc1ccccc1)c1cccc(S(=O)(=O)Nc2ccccn2)c1,53%,-1%,-31,0%
CC1(C)CC[C@]2(C(=O)n3ccnc3)CC[C@]3(C)[C@H](C(=O)C=C4[C@@]5(C)C=C(C#N)C(=O)C(C)(C)[C@@H]5CC[C@]43C)[C@@H]2C1,1.4µM*,2.5µM*,-101*,2.5µM*
COC(=O)[C@@H]1CCCN1Cc1ccc2c(c1)CN(Cc1ccc3c(c1)CCCN3C)CCO2,-2%,.,.,.
COc1ccc(Cn2c(CO)cnc2SCc2ccccc2)cc1,0%,19%[46.1 µM],54,.
Cn1ncnc2c(=O)n(C)c(=O)nc1-2,1.6µM*,.,.,.
CCOC(=O)N1CCN(C(=O)c2cc3c(=O)n4cccc(C)c4nc3s2)CC1,2%,3%[46.1 µM],13,6%[46.1 µM]
COc1ccc(C2CC23N=C(c2ccccc2)OC3=O)cc1 (configuration not stated),22µM*,-16%,-7,?
C/C(=N\Nc1cc(-c2ccccc2)nc(-c2ccccc2)n1)c1ccc(O)c(C)c1,5%,11%,-64*,?
CCOCCCn1cc(C(=O)c2cc(Br)ccc2O)cc(C#N)c1=O,6%,?,12,-27%[46.1 µM]
COC(=O)c1cn(-c2cccc(C)n2)cn1,-2%,24%[46.1 µM],-30,-4%[46.1 µM]
O=C(Nc1nc(-c2ccccc2)cs1)c1ccc(S(=O)(=O)N2CCc3ccccc32)cc1,?,?,-77*,?
CCn1c(=O)cc(OCC(=O)N2CCCC2)c2ccccc21,-22%,.,5,.
CCCCNC(=O)C1CCC(CNc2nc(=S)[nH]c3ccccc23)CC1 (configuration not stated),-9%,-19%,30,-23%
CCOC(=O)c1cnc2ccc(OCC)cc2c1N1CCN(c2cccc(Cl)c2)CC1,?,-27%[46.1 µM],40,12%[46.1 µM]
CCN(CC)S(=O)(=O)c1cc([N+](=O)[O-])ccc1NNC(=O)Nc1ccc(Cl)c(Cl)c1,?,-8%,-93*,?
Cc1cc(NC(=O)CSc2nc(=O)cc(N)n2-c2ccc(Cl)cc2)no1,10%,-4%[46.1 µM],-64*,-1%[46.1 µM]
CC(C)(C)c1ccc(C(=O)N2CCCN(c3ccc([N+](=O)[O-])cn3)CC2)cc1,?,.,-29,.
O=c1n(CC2CO2)c(=O)n(CC2CO2)c(=O)n1CC1CO1 (configuration not stated),-12%,?,-62*,0.45µM*
COc1ccc(C(=O)COC(=O)c2cc(-c3cccs3)nc3ccccc23)cc1,62%,11µM*,11,1%[46.1 µM]
Cc1cc2occ(CC(=O)N(C)CC(=O)Nc3ccccc3C(F)(F)F)c2cc1C,-21%,.,-18,.
O=C(NC1CCCCCCC1)c1cc(F)c(F)cc1Cl,43%,.,-61*,.
COCCC1CCCCN1C(=O)c1cc(COc2ccc(-n3cncn3)cc2)on1 (configuration not stated),?,?,-74*,?
Cc1ccc(-c2ccc(/C=N\NC(=O)c3cc4c(ccc5ccccc54)o3)o2)cc1[N+](=O)[O-],-15%,?,-95*,-8%
COc1ccc(C2(c3ccc(OC)cc3)NC(=O)N(CC(=O)Nc3ccc(C(=O)N(C)C)cc3)C2=O)cc1,-17%,-14%,-66*,18%
SMILES,FMDV antiviral,LASV entry inh,HCMV inh,MARV entry inh
CN(CCCNC(=O)c1cn(C)c2ccc(S(=O)(=O)N(C)C)cc2c1=O)c1ccccc1,-16%,1%,-64*,-17%
Cc1cccc(Nc2nc(N)c([N+](=O)[O-])c(N3CCOCC3)n2)c1,?,-2%,21,5.6µM*
Cc1cc(C)n(CC(=O)N/N=C/c2c[nH]c3ccccc23)n1,42%,-7%,25,9%
Cc1cccc(Nc2nc3c(s2)CCCC3)c1,-24%,?,63,?
CCCC(c1nnnn1Cc1ccc(F)cc1)N1CCN(C2CCCCC2)CC1 (configuration not stated),-22%,-6%,-12,8.9µM*
O=C1CC(c2ccc3c(c2)OCO3)Sc2nc3ccccc3n21 (configuration not stated),18µM*,?,?,?
CCOCCOC(=O)c1[nH]c2c(c1C)C(=O)CC(c1cccs1)C2 (configuration not stated),-25%,?,-81*,?
Cc1ccc(S(=O)(=O)N2CCOCC2)cc1C(=O)N1CCCC1,16%,2%[46.1 µM],-26,-5%[46.1 µM]
COc1ccccc1C(c1nnnn1C(C)(C)C)N1CCN(Cc2ccncc2)CC1 (configuration not stated),-2%,-1%,-27,?

# From PubChem BioAssay
